Screen size: about 360,000 compounds; about 2,300 (0.64%) were called active.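 Rule for the calls: active = compounds giving at least 50% protection of heart cells from peroxide-induced death in the single-dose screen, raw or plate-pattern-corrected value; inactive = the rest.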 What follows is part of a selection rich in actives, with near analogues and random picks from the rest.
Assay: cardioprotection against H2O2-induced cell death, primary screen, uHTS, H9c2 cells, ATPLite luminescence (AID 588492);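 note: 0% = DMSO wells with peroxide and 100% = DMSO wells without peroxide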
Details: H9c2 cardiomyocytes, H2O2 injury protection, 2 h, at 20 µM, hits give high values

| Compound | protection from H2O2 cell death |
| --- | --- |
| N#CC1(NC(=O)COC(=O)Cc2n[nH]c(=O)c3ccccc23)CCCCC1 | 30.9% (inactive) |
| [2H]C(CCOS(N)(=O)=O)c1ccccc1 (stereo not drawn) | 3% (inactive) |
| Cc1nnc(C)c2c(C)n(N)c(C)c12 | 15.4% (inactive) |
| Cn1c(C(=O)NCCc2ccsc2)cc2c(=O)n(C)c3ccccc3c21 | 96.5% (active) |
| Cc1cc(C)n(C(=O)c2ccc(C)c(S(=O)(=O)N3CCOCC3)c2)n1 | 15.2% (inactive) |
| Cc1cc2c(cc1S(=O)(=O)CCC(=O)NCc1ccccc1)OCC(=O)N2 | 2.9% (inactive) |
| Cc1cc(C)cc(NC(=O)Cn2cnc3c(nnn3Cc3ccc(F)cc3)c2=O)c1 | 0.7% (inactive) |
| Cc1ccc(/C=N/NC(=O)C2=NNC(c3ccccc3)(c3ccccc3)C2)c(O)c1 | 60.3% (active) |
| CCN(CC(=O)NC(C)C)C(=O)CCNC(=O)c1ccc(Cl)cc1 | -0.7% (inactive) |
| CCN(CC(=O)NC(=O)NCc1ccccc1)Cc1nc2ccccc2c(=O)[nH]1 | 7.1% (inactive) |
| Cc1ccc(C(=O)C(C)OC(=O)Cc2n[nH]c(=O)c3ccccc23)cc1C (stereo not drawn) | 12.9% (inactive) |
| COc1cc(-c2nnc(NC(=O)CS(=O)(=O)c3ccc(Cl)cc3)o2)cc(OC)c1OC | 6.5% (inactive) |
| CCOc1cc(-c2cc(-c3ccc(NC(C)=O)cc3)nc(N)c2C#N)ccc1O | 65.8% (active) |
| C/C(=N\NS(=O)(=O)c1ccccc1)c1c(O)cc(C)oc1=O | -1% (inactive) |
| CCn1c2ccc(F)cc2c2nnc(SCCN3CCOCC3)nc21 | 3.7% (inactive) |
| O=C(CCc1ccc(O)cc1)NN=Cc1cc(Br)ccc1O | 41.5% (inactive) |
| Cc1cc(NC(=O)C(C)N2C(=O)c3ccccc3S2(=O)=O)no1 (stereo not drawn) | 6.5% (inactive) |
| O=C(CN(c1ccc2c(c1)OCCO2)S(=O)(=O)c1ccccc1)Nc1ccc2c(c1)OCO2 | 79.8% (active) |
| Cc1cccnc1C(NC(=O)C1CCN(Cc2ccc(Cl)c(Cl)c2)CC1)c1ccc(Cl)cc1 (stereo not drawn) | 4.5% (inactive) |
| COc1ccc(S(=O)(=O)N(CC(=O)N/N=C/c2ccc(C(=O)O)cc2)Cc2ccccc2)cc1OC | -0.7% (inactive) |
| O=C1N[C@@H](c2ccccc2)COC(=O)[C@H](Cc2ccc(F)cc2)C/C=C\C[C@@H]1CC(=O)N(CCO)Cc1ccccc1 | 8.2% (inactive) |
| COc1ccc(CC(N)c2csc(NC(=O)Cc3ccccc3)n2)cc1 (stereo not drawn) | 10.4% (inactive) |
| COc1cccc2sc(NNC(=O)c3nc4ccccc4s3)nc12 | 53.7% (active) |
| CCOC(=O)N1CCN(Cc2oc(CO)cc(=O)c2O)CC1 | 13% (inactive) |
| CS(=O)(=O)N1CCc2nc(-c3ccccc3)sc2C1 | -1.4% (inactive) |
| CC(C)CNC(=S)NNC(=O)c1ccccc1OC(F)F | -3.4% (inactive) |
| CC1CCN(C(=O)CN(c2ccc(Oc3ccccc3)cc2)S(C)(=O)=O)CC1 | -13.4% (inactive) |

| Compound | protection from H2O2 cell death |
| --- | --- |
| CC(C)(C)OC(=O)C[C@H]1C/C=C\C[C@@H](CC(=O)N[C@H](CO)Cc2ccccc2)C(=O)NC[C@@H](c2ccccc2)OC1=O | 10.5% (inactive) |
| CCOC12CC(C)(C)CC(C)(CC3=C1C(=O)CC(C)(C)C3)C2 (stereo not drawn) | -0.9% (inactive) |
| COc1ccc(-c2ccc3[nH]c4c(c3c2)CCN2C[C@H]3[C@H](C)ON(C)[C@H]3C[C@@H]42)cc1 | 54.5% (active) |
| Cc1ccc2nc3c(cc(C(=O)NCCc4ccccc4)c(=N)n3CC3CCCO3)c(=O)n2c1 (stereo not drawn) | 5.6% (inactive) |
| O=C(CCCCO)c1ccc(O)c(Cl)c1 | 15.5% (inactive) |
| COc1ccc2[nH]c(=O)c(CNc3ccc(C)c(C)c3)cc2c1 | 57.7% (active) |
| O=C(COC(=O)c1cccc(Cl)c1)NC1CCCCCCC1 | -3.2% (inactive) |
| CCc1c(C)nc2ncnn2c1N1CCC(C(=O)NCc2ccc3c(c2)OCO3)CC1 | -1.5% (inactive) |
| COc1cc(CO)c(C2(CO)CCCC2)cc1OC | 2.5% (inactive) |
| COc1ccc(-c2nc3ccccc3n2CCC(C)C)cc1OC | 6.5% (inactive) |
| COC(=O)NNC(=O)C1CCC(C)CC1 (stereo not drawn) | -10% (inactive) |
| O=C(OCc1cn([C@H]2C[C@H](c3ccccc3)N(C(=O)c3cccs3)C[C@@H]2O)nn1)c1ccccc1 | -0.9% (inactive) |
| CCOC(=O)c1ccc(NC(=O)c2nc[nH]c2C(=O)NCc2ccccc2)cc1 | 21.8% (inactive) |
| COc1ccc2[nH]c(=O)c(CN(CC3CCCO3)C(=O)Nc3ccccc3)cc2c1 (stereo not drawn) | 11.7% (inactive) |
| CCOC(=O)c1nc(Nc2ccc(C(=O)OC)cc2)c2ccccc2n1 | 50.6% (active) |
| C[C@H]1Cn2cnc(C(=O)N[C@H](C)c3ccccc3)c2C(=O)N1 | 7.3% (inactive) |
| N#C/C(=C\c1ccc(O)c(O)c1)C(=O)NCc1ccccc1 | 55.9% (active) |
| CCC1(CC)NC(=O)N(CC(=O)OCC(=O)c2cc(C)c(C)cc2C)C1=O | 4.7% (inactive) |
| COc1ccc(NC(=O)c2cc3nc(-c4ccccc4)cc(C)n3n2)cc1OC | 36.7% (inactive) |
| O=C(N/N=C/c1sc(N2CCCCC2)nc1-c1cccs1)c1cccnc1 | 56.3% (active) |
| COCCNc1nc(-c2ccccc2)nc2c1oc1ccccc12 | 1.8% (inactive) |
| COc1ccccc1C(=O)NC(CCSC)C(=O)NNC(=O)c1ccccc1C (stereo not drawn) | 4.9% (inactive) |
| COc1cccc(N2CC(C(=O)NCc3n[nH]c(=O)c4ccccc34)CC2=O)c1 (stereo not drawn) | 50.2% (active) |
| O=C(CNS(=O)(=O)c1ccc2c(c1)OCCCO2)N1CCN(c2ccc(F)cc2)CC1 | -3.7% (inactive) |
| O=C(Nc1ccc(Cl)cc1)c1csc([C@H]2C[C@H](O)[C@@H](CO)O2)n1 | -8.3% (inactive) |
| O=C(COC(=O)c1cccc(Br)c1)Nc1cccc2c1C(=O)c1ccccc1C2=O | -6.9% (inactive) |
